Calls of active or inactive are those of the source.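 The calls were made as follows, unless noted: active = fluorescence slope higher than the sample average by over 3 SD (cut at about -0.22 in these data, passing the limit was not always enough); inactive = the rest.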
How the values were obtained:
[1] = target: Voltage-gated potassium channel subunit beta-2 (Rattus norvegicus) (UniProt P62483); assay: KvBeta enzyme negative modulators, primary screen, biochemical, NADPH fluorescence (AID 622); settings: recombinant KvBeta, 4-cyanobenzaldehyde reduction, at 10 µM, stronger effect = higher value;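 also: slope of raw intensity against log time taken from 70 to 1610 s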
Sequence of Voltage-gated potassium channel subunit beta-2 (Rattus norvegicus) (P62483 whole entry, looked up): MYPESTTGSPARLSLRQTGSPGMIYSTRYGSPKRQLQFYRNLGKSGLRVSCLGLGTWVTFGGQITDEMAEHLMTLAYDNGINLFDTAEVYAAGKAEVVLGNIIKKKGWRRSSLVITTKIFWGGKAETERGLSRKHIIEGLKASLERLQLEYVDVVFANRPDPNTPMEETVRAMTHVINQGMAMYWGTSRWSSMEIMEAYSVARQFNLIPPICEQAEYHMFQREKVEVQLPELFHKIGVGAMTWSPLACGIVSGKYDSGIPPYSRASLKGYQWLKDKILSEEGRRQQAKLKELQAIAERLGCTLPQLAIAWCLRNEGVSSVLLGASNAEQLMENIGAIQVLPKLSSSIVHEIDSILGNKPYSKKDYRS

[2] = target: Voltage-gated potassium channel subunit beta-2 (Rattus norvegicus) (UniProt P62483); assay: KvBeta positive modulators, primary screen, biochemical, NADPH fluorescence (AID 623;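 active = NADPH fluorescence slope more negative than the mean of all samples by about 3 SD, 99.7% confidence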;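 also: fluorescence intensity change per second fitted from 20 to 320 s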); settings: Recombinant KvBeta, NADPH fluorescence decrease slope, 10 min; at 10 µM; stronger effect = lower value
[3] = target: Muscarinic acetylcholine receptor M4 (Homo sapiens) (UniProt P08173); assay: compounds altering M4/GIRK thallium flux, either direction, primary screen, M4 allosteric agonist project, cell-based, HEK293 M4/GIRK, BTC-AM (AID 625;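 active = fluorescence slope after compound addition differing from the mean of all tested samples at 99.7% confidence, mostly higher but some lower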;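 also: thallium influx through GIRK channels coupled to M4 in HEK293 cells with BTC-AM dye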); settings: at 10 µM, actives lie on both sides
Sequence of Muscarinic acetylcholine receptor M4 (Homo sapiens) (P08173 whole entry, looked up): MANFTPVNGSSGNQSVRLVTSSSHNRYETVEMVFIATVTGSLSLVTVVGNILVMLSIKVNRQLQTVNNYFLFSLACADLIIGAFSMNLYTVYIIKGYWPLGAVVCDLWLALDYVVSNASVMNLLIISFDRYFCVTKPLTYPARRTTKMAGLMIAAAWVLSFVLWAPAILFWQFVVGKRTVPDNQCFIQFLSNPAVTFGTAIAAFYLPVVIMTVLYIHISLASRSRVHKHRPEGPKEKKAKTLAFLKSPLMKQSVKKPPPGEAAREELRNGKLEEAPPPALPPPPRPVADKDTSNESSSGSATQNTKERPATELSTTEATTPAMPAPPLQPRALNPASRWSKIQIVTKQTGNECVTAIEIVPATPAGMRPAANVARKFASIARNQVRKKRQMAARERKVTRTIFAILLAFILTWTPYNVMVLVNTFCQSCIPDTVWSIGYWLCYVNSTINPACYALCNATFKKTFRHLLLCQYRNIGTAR

[4] = inhibitors of Sendai virus-induced IRF3 signaling, primary screen, TLR/RLR signaling modifier project, cell-based, Sendai virus stimulus, luciferase, 10K MLSCN set (AID 602276;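 active = inhibition at or above 50% at 10 µM; inactive = inhibition below 50%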;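 also: firefly luciferase from ISG56 promoter only with Renilla not read in this screen; 0% = Sendai virus plus DMSO and 100% = medium plus DMSO without virus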); settings: HEK293 RL24 IRF3 luciferase reporter, at 10 µM, stronger effect = higher value
[5] = inhibitors of poly I:C-induced TLR3 signaling, primary screen, cell-based, poly I:C stimulus, luciferase, 10K MLSCN set (AID 602277;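 active = inhibition of the reporter signal at or above 50%; inactive = inhibition below 50%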); settings: HEK293-TLR3 RL24 IRF3 luciferase reporter, at 10 µM, stronger effect = higher value
[6] = inhibitors of E-selectin induction by TNFa, primary screen, imaging, HUVEC, immunofluorescence, MLSMR starter and 10KST1 sets (AID 487;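 active = visually confirmed hit in the image check and inhibition above 20%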;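 as to inhibition: signal is fraction of cell area covered by stained E-selectin grains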;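 as to nuclei count: 100% = median nuclei count of all wells on the same plate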); settings: HUVEC TNFalpha-induced E-selectin immunofluorescence imaging, at 2 µM; inhibition: stronger effect = higher value; nuclei count: measured here: cell number, toxicity
[7] = DUSP6 inhibitors restoring Erk phosphorylation by chemical complementation, primary imaging in DUSP6-transfected HeLa (AID 609;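 active = compounds giving at least 50% inhibition in the cell-based MKP-3 phosphatase rescue imaging test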;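 as to inhibition: phospho-Erk level distribution per well compared with pooled transfected vehicle control wells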); settings: HeLa MKP-3 transfected, phospho-Erk imaging KS statistic, at 10 µM, cells stimulated with TPA for 15 min
[8] = target: Dual specificity protein phosphatase 6 (Homo sapiens) (UniProt Q16828); assay: as above; settings: HeLa MKP-3 transfected, phospho-Erk imaging KS statistic; at 10 µM; stronger effect = higher value; cells stimulated with TPA for 15 min
Sequence of Dual specificity protein phosphatase 6 (Homo sapiens) (Q16828 whole entry, looked up): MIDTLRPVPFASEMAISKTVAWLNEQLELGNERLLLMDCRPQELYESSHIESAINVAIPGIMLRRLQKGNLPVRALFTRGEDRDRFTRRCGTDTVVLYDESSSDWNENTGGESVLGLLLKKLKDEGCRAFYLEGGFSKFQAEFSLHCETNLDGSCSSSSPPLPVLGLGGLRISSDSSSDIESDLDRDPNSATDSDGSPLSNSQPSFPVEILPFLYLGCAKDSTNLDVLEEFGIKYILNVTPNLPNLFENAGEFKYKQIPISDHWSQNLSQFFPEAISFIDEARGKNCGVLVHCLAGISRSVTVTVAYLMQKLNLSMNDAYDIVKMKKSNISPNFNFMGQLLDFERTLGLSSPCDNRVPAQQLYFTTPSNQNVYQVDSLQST

[9] = inhibitors of larval lipid processing in zebrafish, primary screen, whole organism, PED6 fluorescence, gall bladder and intestine (AID 686;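 active = a full or partial loss of lipid-probe fluorescence in the fish gall bladder, intestine or both, judged by eye; inactive = no fluorescence loss, or compound toxic to the fish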;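 also: larvae 5 to 7 days old with five fish per well; signal comes from phospholipase A2 cleavage of quenched PED6 carried via bile; overnight exposure to compound and PED6 before scoring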); settings: Zebrafish larvae PED6 lipid processing, fluorescence scoring; screened at 20 µM (by protocol)
[10] = inhibitors of Chlamydomonas gravitaxis, primary screen, whole organism, Chlamydomonas reinhardtii, WT vs cilia-less mutant, absorbance, 96-well (AID 463189;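 active = inhibition at or above 50% relative to wild type and mutant plate controls; inactive = inhibition below 50%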;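 also: 0% = wild type cc124 cells in DMSO and 100% = ciliumless bld1 mutant cells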); settings: OD600 absorbance, 2 days, at 10 µM, stronger effect = higher value
[11] = target: Alpha-2C adrenergic receptor (Homo sapiens) (UniProt P18825); assay: modulators of alpha2C/GIRK thallium flux, primary screen, cell-based, HEK293 alpha2C/GIRK1/2 (AID 624;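 active = fluorescence slope after compound addition differing from the mean of all screened samples at 99.7% confidence, in either direction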;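 also: slope of fluorescence ratio to pre-addition baseline per second over 15 to 24 s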); settings: thallium flux BTC fluorescence, at 10 µM, actives lie on both sides
Sequence of Alpha-2C adrenergic receptor (Homo sapiens) (P18825 whole entry, looked up): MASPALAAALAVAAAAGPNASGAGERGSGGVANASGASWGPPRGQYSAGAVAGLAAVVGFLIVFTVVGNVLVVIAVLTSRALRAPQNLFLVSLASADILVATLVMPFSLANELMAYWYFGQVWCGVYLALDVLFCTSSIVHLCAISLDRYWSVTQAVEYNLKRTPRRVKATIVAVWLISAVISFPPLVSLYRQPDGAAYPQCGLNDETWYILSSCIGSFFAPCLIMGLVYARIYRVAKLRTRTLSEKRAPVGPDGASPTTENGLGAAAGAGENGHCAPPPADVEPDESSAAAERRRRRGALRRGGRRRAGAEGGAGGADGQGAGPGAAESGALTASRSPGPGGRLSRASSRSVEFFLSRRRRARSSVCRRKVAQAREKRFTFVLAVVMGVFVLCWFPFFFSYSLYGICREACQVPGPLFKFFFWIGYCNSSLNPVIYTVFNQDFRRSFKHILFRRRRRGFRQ

Cn1c(=O)[nH]c2cc3ccccc3cc21
fluorescence slope [1]: -0.527 (inactive) | NADPH fluorescence slope [2]: -6.1e-05 (inactive) | fluorescence slope [3]: 0.00589 (inactive) | inhibition [4]: 4.54% (inactive) | inhibition [5]: 5.31% (inactive)

CCC(NC(=O)Nc1nnc(C(F)(F)F)s1)(C(F)(F)F)C(F)(F)F
inhibition [6]: -242% (inactive) | nuclei count [6]: 141% | z-score ([7]; measured here: cell density z-score): 0.851 | z-score ([7]; measured here: nuclear c-Myc green intensity z-score): -0.831 | z-score ([7]; measured here: nuclear pErk red intensity z-score, stronger effect = higher value): 0.704 | inhibition [8]: 18.4% (inactive) | fluorescence slope [1]: -0.449 (inactive) | NADPH fluorescence slope [2]: -4.2e-05 (inactive) | fluorescence slope [3]: 0.00231 (inactive) | outcome [9]: inactive; toxic | inhibition [10]: 9.74% (inactive)

Cc1cc(C)cc(N(CC(=O)Nc2cccc(C)n2)S(=O)(=O)c2c(C)noc2C)c1
fluorescence slope [1]: -0.598 (inactive) | NADPH fluorescence slope [2]: -3.4e-05 (inactive) | slope [11]: 0.00547 (inactive) | inhibition [4]: 11.9% (inactive) | inhibition [5]: 42.2% (inactive)

CCOC(=O)C1CCCN(c2cc(=O)n(Cc3ccc(F)cc3)c(=O)[nH]2)C1 (stereo unspecified)
fluorescence slope [1]: -0.387 (inactive) | NADPH fluorescence slope [2]: -1.6e-05 (inactive) | fluorescence slope [3]: 0.0077 (inactive) | inhibition [4]: 11.9% (inactive) | inhibition [5]: 19.7% (inactive)

CCOc1ccc2[nH]c(C)cc(=O)c2c1
fluorescence slope [1]: -0.554 (inactive) | NADPH fluorescence slope [2]: 1.5e-05 (inactive) | slope [11]: 0.00617 (inactive) | inhibition [4]: -6.31% (inactive) | inhibition [5]: 16% (inactive)
